Reference: PubChem BioAssay (NCI)
Where “and” joins values, the source holds several entries; their conditions need not be identical. Equal values may be shown once. This is part of a sample that, as a whole, favours compounds with a hit. Of some 83,000 tested, about 20% had one in any assay.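 Assay: single dose, 48 h. Readout: percent growth (0 = no net growth; negative = cell death). Active: <10.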 Values without a mark were called inactive. Calls of active or inactive are those of the source.

Tested on: MDA-MB-468 breast
Test: NCI-60 one-dose screen, 48 h (100 = growth as untreated, 0 = no growth, -100 = all killed)
Conditions: 10 µM unless noted

| Compound | growth |
| --- | --- |
| CCCCN(CCCC)Cc1c(C)[nH]c2cc(OC)ccc2c1=O | 113% |
| O=[N+]([O-])c1ccccc1N=Nc1ccc(O)cc1O | 118% |
| FC(F)(F)c1cccc(-c2nnn(Cc3cc(-c4cccc(Cl)c4)no3)n2)c1 | 102% |
| O=C(Nc1ccc(N2CCNCC2)cc1)c1[nH]ncc1Nc1ncnc2sc3c(c12)CCC3 | -83.5% (active) |
| O=C1OCC2=C1C(c1ccncc1)c1cc3c(cc1N2CCO)OCO3 (stereo unspecified) | 96.3% |
| Cc1ccc(NC(=O)CSc2nc3ccccc3c(=O)n2CCc2ccccc2)c(C(=O)O)c1 | 110% |
| O=C1CC2(CCOCC2)Oc2ncccc21 | 30.4% |
| O=C1C(Br)=CC2C1C1C3CCC3C2(Br)C12OCCO2 (stereo unspecified) | 19.4% |
| COC(=O)C(=[N+]=[N-])C(=O)c1ccc([N+](=O)[O-])o1 | 81.7% |
| CCN1C(=S)N(CC)C2C1NN=C1SC(c3ccccc3)=CC(=O)N12 (stereo unspecified) | 92.6% |
| O=C(CCCCCCN1CC(=O)N2[C@@H](c3ccc(Cl)c(F)c3)c3[nH]c4ccccc4c3C[C@H]2C1=O)NO | 85.5% |
| CN1C(=O)/C(=C/c2ccc(C(=O)Nc3ncc(Cc4cc(Cl)ccc4Cl)s3)cc2)SC1=S | 44.2% |
| Cc1[nH]c2ccccc2c(=O)c1CC=C(Cl)Cl | -43.2% (active) |
| Cc1ccc(S(=O)(=O)CCCl)cc1 | 118% |
| COc1cccc(C(=O)NNc2nc(N3CCN(C4CCCCC4)CC3)nc(N3CCN(C(c4ccccc4)c4ccccc4)CC3)n2)c1 | 13.6% |
| CCNC(=O)Oc1ccc(/C(=C(/C)c2ccccc2)c2ccc(OCCN3CCCCCC3)cc2)cc1 | -16.9% (active) |
| CC(=O)c1cc(C(=O)N2c3ccccc3Sc3ccccc32)n2c1ccc1ccccc12 | 50.6% |
| CCC1=C[C@H]2CN(CCc3c([nH]c4ccccc34)[C@@](C(=O)OC)(c3cc4c(cc3OC)N(C)[C@H]3[C@@](O)(C(=O)OC)[C@H](OC(C)=O)[C@]5(CC)[C@@H]6C[C@@H]6CN6CC[C@]43[C@@H]65)C2)C1 | 7.4% (active) |

| Compound | growth |
| --- | --- |
| O=C1Nc2ccc(Br)cc2C1=O | 109% |
| CC(C)=CCC/C(C)=C/CC/C(C)=C/CC/C(C)=C/CSC[C@H](NC(=O)CCCCCN1CCN(C)CC1)C(=O)NC1CCCCC1 | 79.2% |
| COc1ccc2c(c1)C(=O)c1c-2c(=O)n(CCCN(C)C)c2cc(OC)c(OC)cc12 | 44.5% |
| Cc1sc2ncn(CC(=O)Nc3ccc(S(N)(=O)=O)cc3)c(=O)c2c1C | 104% |
| O=C(c1ccc(Cl)cc1)C(NCCO)c1ccc(Cl)cc1 (stereo unspecified) | 84.1% and 114% |
| COc1ccc(-c2nc(N)n(C(=S)Nc3ccccc3)n2)cc1 | 102% |
| S=C1CCCCCN1 | 108% |
| COc1cc(C2CC(=O)Nc3c2cnn3Cc2ccco2)cc2c1OCCO2 (stereo unspecified) | 73.8% |
| Clc1cccc(Cl)c1Cn1c(-c2cncs2)nc2ccccc21 | 52.6% |
| COc1cc(/C=C/C(=O)c2ccc(Nc3nc(Nc4ccccc4)nc(Nc4ccc(Cl)cc4)n3)cc2)cc(OC)c1OC | 76.3% |
| CCCCNC(=O)Oc1ccc(/C(=C(\C)c2ccccc2)c2ccc(OCCN(CC)CC)cc2)cc1 | 70.3% |
| Ic1ccc(SSc2ccc(I)cc2)cc1 | 108% |
| Cc1cccc2c1NC(=O)C2(c1ccc(O)cc1)c1ccc(O)cc1 | -11% (active) |
| COc1cc(C(=O)CCCl)ccc1O | 94.7% |
| O=c1[nH]c(-c2ccc(Cl)cc2)nc2sc3c(c12)CCCC3 | 82.2% |
| COc1ccc(/C=C(\C#N)n2nnc3cc(Cl)ccc32)cc1 | 18.5% |
| CCOC(=O)N1CCN(c2nc(Nc3cc(C)[nH]n3)c3ccccc3n2)CC1 | 30.6% |
| COc1ccc(C2=NN(C(C)=O)C(c3cccc(Nc4ccnc5cc(Cl)ccc45)c3)C2)cc1 (stereo unspecified) | 38.9% |
